# Experimental data taken from PubChem BioAssay (EPA / NIEHS).
# Records with an inconclusive call do not appear. Activity calls are given as the source filed them. How the source made its calls, unless noted: active means hit-call score of the fitted dose curve at least 0.9, where 1 is the maximum; inactive means score below 0.9.
# Experiments:
# [1] = ATG_NFI_CIS: Attagene CIS-FACTORIAL HepG2 Assay for human Nuclear Factor I (NFI) (AID 2282989); details: HepG2 cis-regulatory reporter, NFI response element transcription; actives raise or lower the signal
# How it was run: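 Multiplexed cis-reporter system in human HepG2 cells reports native TF activity as reporter mRNA induction 24 h post-dose. Fragments labelled with 6-FAM, HpaI-digested and resolved by capillary electrophoresis; activity fitted both directions versus DMSO.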
# [2] = molecular target: Myc proto-oncogene protein (Homo sapiens) (UniProt P01106); test: ATG_Myc_CIS: Attagene CIS-FACTORIAL HepG2 Assay for human Myelocytomatosis (Myc) Proto-Oncogene Transcription Factor (AID 2282990); details: HepG2, Attagene cis-reporter transcription factor activity; actives raise or lower the signal
# How it was run: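 HepG2 cells transiently transfected with multiple cis-promoter-driven reporter transcription units, so endogenous TF activity is read. After 24 h compound exposure, reporter mRNA was quantified by RT-PCR, 6-FAM labelling, HpaI digestion and capillary electrophoresis; bidirectional fit versus DMSO.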
# [3] = ATG_NRF2_ARE_CIS: Attagene CIS-FACTORIAL HepG2 Assay for human Nuclear Factor Erythroid 2 Related Factor 2 (NFR2) response to Antioxidant Response Elements (ARE) (AID 2282992); details: HepG2 Attagene ARE/NRF2 reporter, transcription factor activity; actives raise or lower the signal
# How it was run: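 Using transiently transfected HepG2 cells exposed for 24 h, reporter mRNA levels were determined by RT-PCR with fluorescent primer extension and capillary electrophoresis, analysed for gain or loss of signal against DMSO.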
# [4] = ATG_Oct_MLP_CIS: Attagene CIS-FACTORIAL HepG2 Assay for human Octamer-Binding Transcription Factor (Oct) (AID 2282993); details: HepG2 Attagene cis-factorial Oct reporter, mRNA; actives raise or lower the signal
# How it was run: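 After 24 h compound exposure, transfected HepG2 cells were lysed for total RNA; reporter-specific cDNA was PCR-amplified, fluorescently labelled and sized by capillary electrophoresis. Bidirectional curve fitting used DMSO as baseline.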
# [5] = molecular target: Cellular tumor antigen p53 (Homo sapiens) (UniProt P04637); test: ATG_p53_CIS: Attagene CIS-FACTORIAL HepG2 Assay for human p53 Transcription Factor (AID 2282994); details: HepG2 p53 cis-element reporter, Attagene mRNA; actives raise or lower the signal
# How it was run: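 In HepG2 cells, reporter transcription units under cis-regulatory promoters were transiently introduced. Following 24 h treatment, RNA was processed to labelled, digested cDNA fragments read by capillary electrophoresis; fitting was bidirectional versus DMSO.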
# [6] = BSK_3C_TissueFactor: BioMAP Diversity Plus: 3C Assay for Tissue Factor Biomarker Activity (AID 2282997); details: BioMAP 3C HUVEC, tissue factor biomarker readout; actives raise or lower the signal
# How it was run: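 In this endothelial system, HUVEC are treated for 24 h and Tissue Factor is assessed by ELISA, normalised to DMSO.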
# [7] = BSK_3C_VCAM1: BioMAP Diversity Plus: 3C Assay for Vascular cell adhesion molecule 1 (VCAM1) Biomarker Activity (AID 2282999); details: BioMAP 3C HUVEC, VCAM1 ELISA, cytokine-stimulated; actives raise or lower the signal
# How it was run: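 Vascular primary endothelium (human umbilical vein) was exposed to chemicals and assayed 24 h later. VCAM-1 levels came from ELISA, with DMSO serving as baseline for bidirectional fitting.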
# [8] = BSK_4H_Eotaxin3: BioMAP Diversity Plus: 4H Assay for Eotaxin 3 Biomarker Activity (AID 2283000); details: primary human endothelial cells (HUVEC); actives raise or lower the signal;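 further: CCL26 protein level quantified by ELISA in parallel with SRB cytotoxicity check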
# How it was run: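 ELISA quantitation of CCL26 (Eotaxin-3) protein from chemically dosed human vascular endothelial cells at 24 h; increases and decreases both scored relative to DMSO-treated baseline.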
# [9] = molecular target: human Peroxisome Proliferator-activated Receptor alpha (PPARa), PPARA (gene 5465) (UniProt Q07869); test: ATG_PPARa_TRANS: Attagene TRANS-FACTORIAL HepG2 Assay for human Peroxisome Proliferator-activated Receptor alpha (PPARa) (AID 2283001; active means hit-call score of the fitted dose curve at least 0.9, where 1 is the maximum)
# How it was run: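 Exposure: 24 h, transiently transfected HepG2 cells. Endpoint: GAL4-UAS reporter mRNA, RT-PCR with capillary electrophoresis fluorescence. Baseline: DMSO; increases fitted.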
# [10] = read-out: Intercellular Adhesion Molecule 1 (ICAM1), ICAM1 (gene 3383); test: BSK_3C_ICAM1: BioMAP Diversity Plus: 3C Assay for Intercellular Adhesion Molecule 1 (ICAM1) Biomarker Activity (AID 2283003); details: primary human endothelial cells (HUVEC); actives raise or lower the signal
# How it was run: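 Using DMSO as baseline, bidirectional curve fitting was applied to ICAM-1 ELISA signals from HUVEC in the 3C system, measured 24 h after compound addition.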
# [11] = BSK_3C_Proliferation: Cell Proliferation Assessment in the BioMAP Diversity Plus: 3C Assay (AID 2283006); details: primary human endothelial cells (HUVEC)
# How it was run: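 Measured here: sulforhodamine B (0.1%) staining of TCA-fixed sub-confluent umbilical vein endothelial cultures 48 h post-dosing, absorbance 560 nm. DMSO served as negative control and baseline; both signal gain and loss were modelled.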
# [12] = molecular target: Nuclear receptor subfamily 1 group I member 2 (Homo sapiens) (UniProt O75469); test: ATG_PXR_TRANS: Attagene TRANS-FACTORIAL HepG2 Assay for human Pregnane X Receptor (PXR) (AID 2283008; active means hit-call score of the fitted dose curve at least 0.9, where 1 is the maximum)
# How it was run: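 Multiplexed TRANS reporter panel in HepG2; this component tracks PXR-Gal4-driven reporter mRNA after 24 h dosing, measured by RT-PCR with capillary electrophoresis fluorescence, fitted against DMSO.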
# [13] = ATG_NF_kB_CIS: Attagene CIS-FACTORIAL HepG2 Assay for human Nuclear Factor Kappa B (NF-kB) (AID 2282991); details: HepG2 Attagene cis-factorial NF-kB reporter mRNA; actives raise or lower the signal
# How it was run: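 Endpoint from a 52-component multiplexed HepG2 reporter panel: cis-regulated transcription units transiently transfected, 24 h dosing, reporter mRNA quantified by RT-PCR and capillary electrophoresis, scored as increase or decrease against DMSO.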
# [14] = molecular target: Peroxisome proliferator-activated receptor gamma (Homo sapiens) (UniProt P37231); test: ATG_PPARg_TRANS: Attagene TRANS-FACTORIAL HepG2 Assay for human Peroxisome Proliferator-activated Receptor-gamma (PPARg) (AID 2283007; active means hit-call score of the fitted dose curve at least 0.9, where 1 is the maximum)
# How it was run: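 Endpoint reflects upward reporter mRNA change versus DMSO controls. Setup: transiently transfected HepG2, GAL4-UAS reporters driven by chimeric NR-Gal4, 24 h incubation, RT-PCR with capillary electrophoresis read-out.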
# [15] = molecular target: human Retinoic Acid Receptor beta (RARb), RARB (gene 5915) (UniProt P10826); test: ATG_RARb_TRANS: Attagene TRANS-FACTORIAL HepG2 Assay for human Retinoic Acid Receptor beta (AID 2283004; active means hit-call score of the fitted dose curve at least 0.9, where 1 is the maximum)
# How it was run: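 Fluorescent capillary-electrophoresis detection of GAL4-UAS reporter mRNA defines the endpoint, with induction over DMSO-treated wells scored as activity. Transiently transfected human hepatoma HepG2 cells expressing exogenous NR–Gal4 proteins are exposed to test chemicals for 24 h.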
# [16] = molecular target: Retinoic acid receptor alpha (Homo sapiens) (UniProt P10276); test: ATG_RARa_TRANS: Attagene TRANS-FACTORIAL HepG2 Assay for human Retinoic Acid Receptor alpha (RARa) (AID 2283005; active means hit-call score of the fitted dose curve at least 0.9, where 1 is the maximum)
# How it was run: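 HepG2 cells transiently transfected with multiple reporter units expressing chimeric RARα-GAL4 fusion, with GAL4-UAS-driven reporters. After 24 h compound exposure, reporter mRNA induction quantified by RT-PCR and capillary electrophoresis with fluorescent labeling; gain-of-signal fitted relative to DMSO control.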
# [17] = molecular target: human Retinoic Acid Receptor gamma (RARg), RARG (gene 5916) (UniProt P13631); test: ATG_RARg_TRANS: Attagene TRANS-FACTORIAL HepG2 Assay for human Retinoic Acid Receptor gamma (RARg) (AID 2283009; active means hit-call score of the fitted dose curve at least 0.9, where 1 is the maximum)
# How it was run: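 Gain-of-signal relative to DMSO is reported from fluorescent capillary electrophoresis of RT-PCR reporter products. These came from HepG2 cells expressing transfected RARg-GAL4 chimeras with UAS reporters, harvested 24 h after dosing.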
# [18] = molecular target: human RAR-related Orphan Receptor beta (RORb), RORB (gene 6096) (UniProt Q92753); test: ATG_RORb_TRANS: Attagene TRANS-FACTORIAL HepG2 Assay for human RAR-related Orphan Receptor beta (RORb) (AID 2283010; active means hit-call score of the fitted dose curve at least 0.9, where 1 is the maximum)
# How it was run: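 Multiplexed transcription-factor reporter assay: HepG2 cells transiently carrying NR-Gal4/GAL4-UAS constructs, 24 h treatment, mRNA quantified by RT-PCR plus capillary electrophoresis fluorescence; activity scored as induction over DMSO.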
# [19] = molecular target: human Peroxisome Proliferator-activated Receptor delta (PPARd), PPARD (gene 5467) (UniProt Q03181); test: ATG_PPARd_TRANS: Attagene TRANS-FACTORIAL HepG2 Assay for human Peroxisome Proliferator-activated Receptor delta (PPARd) (AID 2283002; active means hit-call score of the fitted dose curve at least 0.9, where 1 is the maximum)
# How it was run: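 HepG2 cells transiently transfected with multiplexed GAL4-UAS reporter units and exogenous chimeric NR-Gal4 proteins; 24 h compound exposure. Reporter mRNA measured by RT-PCR, 6-FAM labelling, HpaI digestion and capillary electrophoresis; gain of signal versus DMSO.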
# Chain of human Peroxisome Proliferator-activated Receptor alpha (PPARa), PPARA (gene 5465) (Q07869 whole entry, looked up, the tested form may be a part): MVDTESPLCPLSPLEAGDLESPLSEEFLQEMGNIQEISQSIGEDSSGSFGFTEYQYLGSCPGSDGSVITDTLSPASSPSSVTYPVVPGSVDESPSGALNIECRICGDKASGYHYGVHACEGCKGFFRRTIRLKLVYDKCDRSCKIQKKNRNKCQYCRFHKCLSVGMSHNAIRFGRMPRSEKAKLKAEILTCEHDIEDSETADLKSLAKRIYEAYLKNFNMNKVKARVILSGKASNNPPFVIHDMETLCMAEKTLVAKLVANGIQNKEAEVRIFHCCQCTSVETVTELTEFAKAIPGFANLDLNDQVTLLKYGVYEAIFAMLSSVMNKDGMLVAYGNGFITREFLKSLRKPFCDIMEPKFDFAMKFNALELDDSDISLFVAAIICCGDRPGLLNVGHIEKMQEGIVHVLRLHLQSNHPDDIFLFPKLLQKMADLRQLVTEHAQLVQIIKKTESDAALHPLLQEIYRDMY
# Chain of human Retinoic Acid Receptor beta (RARb), RARB (gene 5915) (P10826 whole entry, looked up, the tested form may be a part): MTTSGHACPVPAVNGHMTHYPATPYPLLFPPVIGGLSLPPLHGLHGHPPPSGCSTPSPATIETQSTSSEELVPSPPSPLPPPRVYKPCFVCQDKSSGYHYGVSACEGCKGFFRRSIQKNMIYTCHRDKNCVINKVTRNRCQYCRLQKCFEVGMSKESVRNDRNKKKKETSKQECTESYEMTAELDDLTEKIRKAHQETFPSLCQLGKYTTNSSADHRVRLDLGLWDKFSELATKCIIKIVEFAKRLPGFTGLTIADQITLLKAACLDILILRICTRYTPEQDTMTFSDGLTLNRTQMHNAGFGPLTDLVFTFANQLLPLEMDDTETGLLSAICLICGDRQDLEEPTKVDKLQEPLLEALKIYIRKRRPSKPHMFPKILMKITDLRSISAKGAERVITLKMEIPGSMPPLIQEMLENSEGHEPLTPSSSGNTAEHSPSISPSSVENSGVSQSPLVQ
# Chain of human Retinoic Acid Receptor gamma (RARg), RARG (gene 5916) (P13631 whole entry, looked up, the tested form may be a part): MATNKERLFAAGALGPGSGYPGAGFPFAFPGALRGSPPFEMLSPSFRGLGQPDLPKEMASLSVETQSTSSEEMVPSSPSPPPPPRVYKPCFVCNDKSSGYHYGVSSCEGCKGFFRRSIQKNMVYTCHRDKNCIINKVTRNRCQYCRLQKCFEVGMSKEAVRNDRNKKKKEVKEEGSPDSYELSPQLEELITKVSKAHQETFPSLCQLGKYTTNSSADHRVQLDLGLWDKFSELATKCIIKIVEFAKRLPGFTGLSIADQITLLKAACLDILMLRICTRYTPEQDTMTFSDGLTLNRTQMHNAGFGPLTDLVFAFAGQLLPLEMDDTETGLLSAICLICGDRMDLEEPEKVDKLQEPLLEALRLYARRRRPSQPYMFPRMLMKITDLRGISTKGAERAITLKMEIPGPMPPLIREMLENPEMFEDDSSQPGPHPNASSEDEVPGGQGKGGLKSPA
# Chain of Cellular tumor antigen p53 (Homo sapiens) (P04637 whole entry, looked up, the tested form may be a part): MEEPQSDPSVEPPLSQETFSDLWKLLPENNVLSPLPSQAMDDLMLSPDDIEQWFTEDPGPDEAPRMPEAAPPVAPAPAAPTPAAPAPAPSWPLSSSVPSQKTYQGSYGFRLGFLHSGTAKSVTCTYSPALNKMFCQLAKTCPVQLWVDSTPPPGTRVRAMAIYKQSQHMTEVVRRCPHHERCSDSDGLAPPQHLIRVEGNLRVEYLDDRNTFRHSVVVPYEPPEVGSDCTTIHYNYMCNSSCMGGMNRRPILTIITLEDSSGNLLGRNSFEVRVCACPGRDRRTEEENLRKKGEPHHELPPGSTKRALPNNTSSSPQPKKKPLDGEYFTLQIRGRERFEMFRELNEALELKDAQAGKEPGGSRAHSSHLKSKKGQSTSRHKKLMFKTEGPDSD
# Chain of Nuclear receptor subfamily 1 group I member 2 (Homo sapiens) (O75469 whole entry, looked up, the tested form may be a part): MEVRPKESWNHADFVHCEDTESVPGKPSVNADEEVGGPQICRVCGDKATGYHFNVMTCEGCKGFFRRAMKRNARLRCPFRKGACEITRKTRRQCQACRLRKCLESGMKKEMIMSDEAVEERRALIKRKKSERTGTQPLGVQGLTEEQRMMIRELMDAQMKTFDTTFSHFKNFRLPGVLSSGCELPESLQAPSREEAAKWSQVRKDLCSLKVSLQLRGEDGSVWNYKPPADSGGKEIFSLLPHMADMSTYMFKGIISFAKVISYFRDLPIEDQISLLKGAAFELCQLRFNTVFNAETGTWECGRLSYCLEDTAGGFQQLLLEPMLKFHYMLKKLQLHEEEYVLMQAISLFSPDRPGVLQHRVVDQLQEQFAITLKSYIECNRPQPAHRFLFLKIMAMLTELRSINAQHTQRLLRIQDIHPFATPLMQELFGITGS
# Chain of human RAR-related Orphan Receptor beta (RORb), RORB (gene 6096) (Q92753 whole entry, looked up, the tested form may be a part): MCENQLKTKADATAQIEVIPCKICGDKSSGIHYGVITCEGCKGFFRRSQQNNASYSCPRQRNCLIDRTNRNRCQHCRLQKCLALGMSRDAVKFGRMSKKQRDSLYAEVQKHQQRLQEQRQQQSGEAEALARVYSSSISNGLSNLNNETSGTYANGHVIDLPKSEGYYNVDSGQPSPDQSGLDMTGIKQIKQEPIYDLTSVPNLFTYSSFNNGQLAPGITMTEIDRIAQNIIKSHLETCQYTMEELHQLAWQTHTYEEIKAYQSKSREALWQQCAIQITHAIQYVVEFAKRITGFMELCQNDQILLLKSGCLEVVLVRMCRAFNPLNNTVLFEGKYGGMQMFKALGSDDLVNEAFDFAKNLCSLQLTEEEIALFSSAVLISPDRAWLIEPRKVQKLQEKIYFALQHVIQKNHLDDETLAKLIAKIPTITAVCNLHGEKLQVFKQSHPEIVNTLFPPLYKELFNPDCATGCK
# Chain of Myc proto-oncogene protein (Homo sapiens) (P01106 whole entry, looked up): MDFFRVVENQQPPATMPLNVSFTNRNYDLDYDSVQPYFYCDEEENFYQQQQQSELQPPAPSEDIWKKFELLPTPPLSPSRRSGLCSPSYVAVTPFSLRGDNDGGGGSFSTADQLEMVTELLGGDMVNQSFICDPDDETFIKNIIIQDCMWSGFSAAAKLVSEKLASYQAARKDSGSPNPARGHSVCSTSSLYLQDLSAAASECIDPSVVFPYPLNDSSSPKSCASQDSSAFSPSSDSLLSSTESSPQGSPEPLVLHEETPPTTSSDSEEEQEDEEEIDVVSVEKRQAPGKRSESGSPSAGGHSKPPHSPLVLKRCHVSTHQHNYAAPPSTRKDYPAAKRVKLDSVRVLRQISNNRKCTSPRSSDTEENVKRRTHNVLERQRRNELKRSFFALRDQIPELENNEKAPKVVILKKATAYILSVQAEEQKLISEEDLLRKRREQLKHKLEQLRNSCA
# Chain of Peroxisome proliferator-activated receptor gamma (Homo sapiens) (P37231 whole entry, looked up, the tested form may be a part): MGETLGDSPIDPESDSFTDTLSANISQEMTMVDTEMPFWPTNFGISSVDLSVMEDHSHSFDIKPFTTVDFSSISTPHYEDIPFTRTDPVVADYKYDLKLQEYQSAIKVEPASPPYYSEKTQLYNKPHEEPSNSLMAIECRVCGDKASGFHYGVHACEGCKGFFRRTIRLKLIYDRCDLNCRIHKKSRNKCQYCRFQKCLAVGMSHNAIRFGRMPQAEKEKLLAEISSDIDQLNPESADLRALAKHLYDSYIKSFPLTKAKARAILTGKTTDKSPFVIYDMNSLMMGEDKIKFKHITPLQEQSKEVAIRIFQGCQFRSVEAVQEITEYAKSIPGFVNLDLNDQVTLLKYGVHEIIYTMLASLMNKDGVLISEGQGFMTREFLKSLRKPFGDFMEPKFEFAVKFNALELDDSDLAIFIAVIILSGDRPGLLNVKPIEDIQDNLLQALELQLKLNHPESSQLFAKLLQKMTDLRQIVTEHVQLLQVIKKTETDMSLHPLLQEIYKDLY
# Chain of Retinoic acid receptor alpha (Homo sapiens) (P10276 whole entry, looked up, the tested form may be a part): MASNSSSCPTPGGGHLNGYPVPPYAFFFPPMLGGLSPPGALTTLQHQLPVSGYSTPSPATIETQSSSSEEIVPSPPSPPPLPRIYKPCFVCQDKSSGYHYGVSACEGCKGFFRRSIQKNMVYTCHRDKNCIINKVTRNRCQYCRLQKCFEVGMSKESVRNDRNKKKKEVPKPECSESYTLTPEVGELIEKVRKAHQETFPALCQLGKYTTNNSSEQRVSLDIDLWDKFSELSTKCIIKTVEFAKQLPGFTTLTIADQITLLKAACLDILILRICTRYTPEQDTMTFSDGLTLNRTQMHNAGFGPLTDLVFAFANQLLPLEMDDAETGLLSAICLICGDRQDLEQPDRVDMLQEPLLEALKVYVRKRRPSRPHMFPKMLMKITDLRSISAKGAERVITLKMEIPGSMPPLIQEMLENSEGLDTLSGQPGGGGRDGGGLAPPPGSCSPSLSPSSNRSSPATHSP
# Chain of human Peroxisome Proliferator-activated Receptor delta (PPARd), PPARD (gene 5467) (Q03181 whole entry, looked up, the tested form may be a part): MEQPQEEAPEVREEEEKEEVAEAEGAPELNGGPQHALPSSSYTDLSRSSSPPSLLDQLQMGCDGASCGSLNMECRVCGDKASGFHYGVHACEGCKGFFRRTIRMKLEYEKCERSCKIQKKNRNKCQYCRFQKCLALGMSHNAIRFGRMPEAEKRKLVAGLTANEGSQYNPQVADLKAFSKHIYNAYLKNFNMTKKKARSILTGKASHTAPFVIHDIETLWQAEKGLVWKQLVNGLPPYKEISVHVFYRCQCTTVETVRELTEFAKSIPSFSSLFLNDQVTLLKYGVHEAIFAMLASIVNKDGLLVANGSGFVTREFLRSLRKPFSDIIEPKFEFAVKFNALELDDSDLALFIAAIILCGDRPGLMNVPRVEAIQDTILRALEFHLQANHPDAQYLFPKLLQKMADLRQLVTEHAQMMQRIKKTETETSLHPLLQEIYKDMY
structure (smiles),measurement,setting,value
CCCCOC(=O)CCCCCCCC(=O)OCCCC,outcome,[1],inactive
same,outcome,[2],inactive
same,outcome,[3],inactive
same,outcome,[4],inactive
same,outcome,[5],inactive
same,outcome,[6],inactive
same,outcome,[7],inactive
same,outcome,[8],inactive
same,outcome,[9],inactive
same,outcome,[10],inactive
same,outcome,[11],inactive
same,outcome,[12],inactive
CC(C)(C)OC(=O)c1ccc(O)cc1,outcome,[1],inactive
same,outcome,[2],inactive
same,outcome,[13],inactive
same,AC50,[3],35 µM (active)
same,AC50,[14],39.4 µM (active)
same,outcome,[12],inactive
O=C(O)CNc1ccccc1,outcome,[1],inactive
same,outcome,[2],inactive
same,outcome,[13],inactive
same,outcome,[3],inactive
same,outcome,[5],inactive
same,outcome,[9],inactive
same,outcome,[15],inactive
same,outcome,[16],inactive
same,outcome,[14],inactive
same,AC50,[12],27.3 µM (active)
same,outcome,[17],inactive
same,outcome,[18],inactive
Cc1ncc([N+](=O)[O-])n1CCO,outcome,[1],inactive
same,outcome,[2],inactive
same,outcome,[3],inactive
same,outcome,[4],inactive
same,outcome,[5],inactive
same,outcome,[9],inactive
same,outcome,[15],inactive
same,outcome,[12],inactive
same,outcome,[18],inactive
Nc1ccc(NCCO)c([N+](=O)[O-])c1,outcome,[1],inactive
same,outcome,[2],inactive
same,AC50,[3],24.1 µM (active)
same,outcome,[4],inactive
same,outcome,[5],inactive
same,outcome,[9],inactive
same,outcome,[19],inactive
same,outcome,[14],inactive
same,outcome,[12],inactive
same,outcome,[17],inactive
COC(C)(C)CC(C)=O,outcome,[1],inactive
same,outcome,[2],inactive
same,outcome,[3],inactive
same,outcome,[4],inactive
same,outcome,[5],inactive
same,outcome,[9],inactive
same,outcome,[19],inactive
same,outcome,[12],inactive
C1CCCCC1,outcome,[1],inactive
same,outcome,[2],inactive
same,outcome,[13],inactive
same,outcome,[3],inactive
same,outcome,[5],inactive
same,outcome,[12],inactive
same,outcome,[18],inactive
CC1(C)COCN1,outcome,[1],inactive
same,outcome,[2],inactive
same,outcome,[13],inactive
same,outcome,[3],inactive
same,outcome,[5],inactive
same,outcome,[9],inactive
same,outcome,[15],inactive
same,outcome,[16],inactive
same,outcome,[12],inactive
O=C(Nc1ccc2c(O)c(N=Nc3ccc(N=Nc4ccc(S(=O)(=O)O)cc4)cc3)c(S(=O)(=O)O)cc2c1)c1ccccc1,outcome,[1],inactive
same,outcome,[2],inactive
same,outcome,[3],inactive
same,outcome,[4],inactive
same,outcome,[5],inactive
same,outcome,[6],inactive
same,outcome,[7],inactive
same,outcome,[8],inactive
same,outcome,[10],inactive
same,outcome,[11],inactive
same,outcome,[14],inactive
same,outcome,[12],inactive
CC(=O)O[C@@H]1CC2CCC1(C)C2(C)C (some centres undefined),outcome,[1],inactive
same,outcome,[2],inactive
same,outcome,[13],inactive
same,outcome,[3],inactive
same,outcome,[5],inactive
same,outcome,[9],inactive
same,outcome,[14],inactive
same,outcome,[17],inactive
same,outcome,[18],inactive
